Earlier results on 25 molecules are cited in PubChem BioAssay AID977611.

The nature of the data set: PubChem AID 977611. As to conditions: PDB protein-ligand complexes, literature Kd.

The whole screen tested about 3,900 compounds, of which about 3,900 (100%) were called active. The limit is not given here; nearly all actives have Kd up to about 4200 µM. So high a share suggests a set chosen from earlier hits. The list shows a part of the results. Numbered stars: 1 amine (or outer) side, 2 acyl side, 3 side chain; on linkers, the order of the positions; unused ones are H or OH. *1 amine or outer side, *2 acyl side, *3 side chain or, on linkers, in order; H or OH if unused. Where a SMILES comes first, the peptide text is derived from it. Square brackets hold non-standard residues; d marks the D form. Bridges are numbered along the chain shown (N, C = ends). Side-chain parts run from the residue outwards. Peptide text beside a SMILES is read from it. [ ]: non-standard residue; d: D form. X2 = C[C@@H](O)C(C)(C)n1cc([C@@H](O)[C@H](N[*:1])C(=O)[*:2])c2ccccc21; X1 = CC(C)C[C@@H](C(=O)[*:2])N(C[C@H](Cc1ccccc1)N[*:3])[*:1]; Ala(3R-Me,3-isobutenyl) = CC(C)=C[C@@H](C)[C@H](N)C(=O)O; NMeLeu(5-OH,4R) = CN[C@@H](C[C@@H](C)CO)C(=O)O; Phe(βR-OMe) = CO[C@H](c1ccccc1)[C@H](N)C(=O)O; Orn(CH(NH2)2) = NC(N)NCCC[C@H](N)C(=O)O; NMeL = CN[C@@H](CC(C)C)C(=O)O; S5 = C=CCCC[C@](C)(N)C(=O)O

As usually defined, the Kd is the concentration at which binding is half-saturated. Consider `Cc1ccc(C(=O)Nc2ccc(S(O)(O)O)c3cc(S(O)(O)O)cc(S(O)(O)O)c23)cc1N`, for which the Kd (protein: Nucleocapsid protein, PDB entry 4j4v) is 0.44 µM (active).
Consider `NCCc1c[nH]c2ccccc12`, for which, where the note is “protein: Biogenic amine-binding protein, PDB entry 4ge1”, the Kd is 0.37 µM (active).
For `Cc1[nH]c2ccccc2c1CC(=O)N[C@@H](Cc1ccccc1)C(=O)N(C)c1ccccc1`, the dissociation constant Kd (protein: CAPSID PROTEIN P24 CA Hexamer, PDB entry 4qnb) is 0.26 µM (active) and the Kd (protein: Capsid protein p24, PDB entry 4u0e) was 0.12 µM (active).
On to H-PVLFPGQPFGQPPA-OH, for which the Kd (protein: Capsid protein p24, PDB entry 4u0a) is 50 µM (active).
As for `CC(C)C[C@H](NC[C@H](Cc1ccccc1)NC(=O)[C@H](CC(N)=O)NC(=O)CNC(=O)[C@@H]1CCCN1C(=O)[C@@H](N)CCCNC(N)N)C(=O)N[C@@H](CCC(N)=O)C(=O)N[C@@H](CO)C(=O)N[C@@H](CCCNC(N)N)C(=O)N1CCC[C@H]1C(N)=O` (H-[X1]([Asn-Gly-Pro-Orn(CH(NH2)2)])QS[Orn(CH(NH2)2)]P-NH2), the Kd was 28.2 µM (active) (protein: PR(HIV-1 protease) with the V82A mutation (PRV82A), PDB entry 2aof) and 96.7 µM (active) (protein: wild-type PR(HIV-1 protease), PDB entry 2aoi).
In the case of H-PVLFPGAPFGQPPA-OH, for the setting “protein: Capsid protein p24, PDB entry 4u0b”, the Kd was 50 µM (active).
For `CC(C)C[C@H](NC(=O)[C@@H](NC(=O)[C@@H]1CCCN1)C(C)C)C(=O)N[C@@H](Cc1ccccc1)C(=O)N1CCC[C@H]1C(=O)NCC(=O)N[C@@H](CCC(N)=O)C(=O)N1CCC[C@H]1C(=O)N[C@@H](Cc1ccccc1)C(=O)NCC(=O)N[C@@H](CCC(N)=O)C(=O)N1CCC[C@H]1C(=O)N1CCC[C@H]1C(=O)O` (H-PVLFPGQPFGQPP-OH), the Kd (protein: CAPSID PROTEIN P24 CA Hexamer, PDB entry 4wym) was 99.8 µM (active).
For `COC(=O)C[C@@H]1N=C(c2ccc(Cl)cc2)c2c(sc(C)c2C)-n2c(C)nnc21`, under “protein: Bromodomain-containing protein 4, PDB entry 4f3i”, the Kd was 0.0361 µM (active).
For `NC1NC(=O)c2ncn([C@@H]3O[C@H](CO[P+](O)(O)O[C@H]4[C@@H](O)[C@H](n5cnc6c5NC(N)NC6=O)O[C@@H]4COP(O)O)[C@@H](OP(O)O)[C@H]3O)c2N1` (stereo partly specified), for the setting “protein: Simian 11 rotavirus (serotype 3 / strain SA11-Ramig), PDB entry 4g0a”, the Kd is 0.0253 µM (active).
As to `C[C@H]1OC(c2cccc(O)c2O)=N[C@@H]1C(=O)N(CCCNC(=O)c1cccc(O)c1O)CCCNC(=O)c1cccc(O)c1O`, the Kd (protein: Neutrophil gelatinase-associated lipocalin, PDB entry 4k19) was 0.0044 µM (active).
In the case of H-ITFEDLLDYYGP-OH, the Kd reads like this: (protein: HIV-1 Capsid Protein(L211S), PDB entry 3ds4) 64.5 µM (active); (protein: HIV-1 Capsid Protein(N183A), PDB entry 3ds0) 14.9 µM (active); (protein: HIV-1 Capsid Protein(Y169A), PDB entry 3ds3) 6 µM (active).
For `CC(C)C[C@H](NC(=O)[C@@H](NC(=O)[C@H](CCC(=O)O)NC(=O)[C@@H](N)Cc1ccc(O)cc1)[C@@H](C)O)C(=O)N[C@@H](CO[P+](O)(O)O)C(=O)N[C@@H](CC(=O)O)C(=O)N[C@@H](CO[P+](O)(O)O)C(=O)N[C@@H](CCC(=O)O)C(=O)O`, the Kd (protein: Msx2-interacting protein, PDB entry 2rt5) was 0.19 µM (active).
As for H-EDMFAKLKDKFFNEINK-OH, the Kd (PDB entry 2nm1) was 0.034 µM (active).
For H-TFKKTN-OH, the Kd (protein: Coatomer subunit beta', PDB entry 4j86) was 171 µM (active).
As to `CC(C)C[C@H](NC(=O)[C@H](CCCCN)NC(=O)[C@H](CC(C)C)NC(=O)[C@@H](NC(=O)[C@H](CC(N)=O)NC(=O)[C@H](CCC(N)=O)NC(=O)[C@H](CCCCN)NC(=O)[C@@H](NC(=O)[C@H](Cc1ccc(O)cc1)NC(=O)[C@H](CCCCN)NC(=O)[C@@H]1CCCN1)C(C)C)[C@@H](C)O)C(=O)N[C@@H](C)C(=O)N[C@H](C(=O)O)[C@@H](C)O`, the Kd (protein: SEC3 wt, PDB entry 1jwm) is 270 µM (active).
Turning to `CC[C@H](C)[C@H](N)C(=O)N[C@H](C(=O)N[C@@H](Cc1ccccc1)C(=O)N[C@@H](CCC(=O)O)C(=O)N[C@@H](CC(=O)O)C(=O)N[C@@H](CC(C)C)C(=O)N[C@@H](CC(C)C)C(=O)N[C@@H](CC(=O)O)C(=O)N[C@@H](Cc1ccc(O)cc1)C(=O)N[C@@H](Cc1ccc(O)cc1)C(=O)NCC=O)[C@@H](C)O` (H-ITFEDLLDYYG-aldehyde), the Kd (protein: HIV-1 Capsid Protein(E187A), PDB entry 3ds1) is 2 µM (active).
For `CC[C@H](C)[C@H](N)C(=O)N[C@H](C(=O)N[C@@H](Cc1ccccc1)C(=O)N[C@@]1(C)CCC/C=C\CCC[C@@](C)(C(=O)N[C@@H](Cc2ccc(O)cc2)C(=O)N[C@@H](Cc2ccc(O)cc2)C(=O)NCC(=O)N[C@@H](CCCCN)C(=O)N[C@@H](CCCCN)C(=O)N[C@@H](CCCCN)C(=O)O)NC(=O)[C@H](CC(C)C)NC(=O)[C@H](CC(C)C)NC(=O)[C@H](CC(=O)O)NC1=O)[C@@H](C)O` (H-ITF[S5]DLL[S5]YYGKKK-OH; staple (Z) 4-8), the Kd (protein: Capsid protein p24(W184A, M185A), PDB entry 2l6e) was 1 µM (active).
H-ITYDKGIQTDQ-OH: where the note is “protein: Dynein light chain 1, cytoplasmic, PDB entry 4ht6”, the Kd was 0.62 µM (active).
Take `O=C1N[C@@H](c2ccc(O)cc2)c2c(-c3ccccc3)n[nH]c21`: for the setting “protein: Capsid protein p24, PDB entry 4u0f”, the Kd was 1.2 µM (active).
Take `CC(C)C[C@H](NC(=O)CNC(=O)[C@@H](N)CCC(N)=O)C(=O)N[C@@H](CC(C)C)C(=O)N[C@@H](CC(=O)O)C(=O)N[C@@H](C)C(=O)N[C@@H](CC(C)C)C(=O)N[C@@H](CC(=O)O)C(=O)N[C@@H](CC(C)C)C(=O)N[C@@H](C)C(=O)N[C@@H](CO)C(=O)O`: the Kd (protein: 14-3-3 protein zeta/delta, PDB entry 4n7g) was 2.2 µM (active).
As for `CC(C)C[C@H](NC(=O)[C@H](CO)NC(=O)[C@H](CC(=O)O)NC(=O)[C@H](CC(C)C)NC(=O)[C@H](CC(C)C)NC(=O)[C@H](CC(=O)O)NC(=O)[C@H](CC(=O)O)NC(=O)[C@@H](NC(=O)[C@H](CCC(N)=O)NC(=O)[C@H](CC(=O)O)NC(=O)[C@H](CCC(N)=O)NC(=O)[C@H](CO)NC(=O)[C@H](C)NC(=O)[C@@H](NC(=O)[C@@H](NC(=O)CNC(=O)[C@H](C)N)C(C)C)C(C)C)C(C)C)C(=O)NCC(=O)N[C@@H](Cc1ccccc1)C(=O)O`, the Kd (protein: Chemotaxis protein cheY, PDB entry 2pl9) was 67.4 µM (active).
For `Cc1cc(C)c([C@H]2C(C(=O)c3cccs3)=C(O)C(=O)N2c2ccc(CC(=O)O)cc2)cc1C`, the Kd (protein: Polymerase cofactor Ebola virus VP35, PDB entry 4ibb) is 271 µM (active).
For the molecule `O=C(O)Cc1ccc(N2C(=O)C(O)=C(C(=O)c3ccc(Cl)s3)[C@@H]2c2cc(Br)cs2)cc1`, the Kd (protein: Polymerase cofactor Ebola virus VP35, PDB entry 4ibf) was 36.8 µM (active).
For the molecule `CN[C@@H](C)Cc1ccccc1`, the Kd (protein: Anti-METH scFv, PDB entry 4gqp) is 0.00025 µM (active).
Regarding `CO[C@H](c1ccccc1)[C@@H]1NC(=O)[C@H](C)NC(=O)[C@H](C[C@@H](C)CO)N(C)C(=O)[C@H]([C@H](O)c2cn(C(C)(C)[C@@H](C)O)c3ccccc23)NC(=O)[C@H]([C@H](C)C=C(C)C)NC(=O)[C@H](CC(C)C)N(C)C(=O)[C@H](C(C)C)NC1=O` (cyclo(A[Phe(βR-OMe)]V[NMeL][Ala(3R-Me,3-isobutenyl)][X2][NMeLeu(5-OH,4R)])), the Kd is 0.78 µM (active) (protein: Probable ATP-dependent Clp protease ATP-binding subunit(F2Y mutant), PDB entry 3wdd); 0.012 µM (active) (protein: Probable ATP-dependent Clp protease ATP-binding subunit, PDB entry 3wdc); 0.124 µM (active) (protein: Probable ATP-dependent Clp protease ATP-binding subunit, PDB entry 3wde).
